# Compounds with a hit are over-represented: about 3.1% of the library has one in this group of screens.
# ELG1 DNA repair – qHTS screen for small molecules that inhibit ELG1-dependent DNA repair in human embryonic kidney (HEK293T) cells expressing luciferase-tagged ELG1; HEK293T ELG1-luciferase reporter, luminescence, 16 h; DNA damage induced by 5-fluorouridine; Potency, µM (top dose mostly 46.1 µM), for the others: top-dose activity change, negative = inhibition, hits mostly inhibitors; 330,000 compounds, 2.3% hits; further: potency means the concentration at half of the fitted maximal effect; on the % scale 0 is the no-effect control and ±100 the full control effect; nearly all actives have a fitted effect of over 55% in size
#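 HEK293T cells expressing luciferase-tagged ELG1 (2,000/well) received 5-Fluorouridine plus compound or DMSO for 16 hr at 37 °C. Luciferase was read by ONE-Glo luminescence after 30 min at room temperature.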
# BRCA1 expr up – qHTS Assay to Identify Small Molecule Activators of BRCA1 Expression; MCF7-BRCA1-FFLuc reporter, luminescence, 48 h; response scale: scaled: vehicle 0%, 10 µM genistein 100%; Potency, µM (series often up to 46.1 µM), inactives show at the highest dose activation, most hits filed as activators; 380,000 compounds, 1.1% hits; AID 624202, 2012; further: potency means the concentration at half of the fitted maximal effect; nearly all actives have a fitted effect of over 80% in size
#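 Cells: MCF7-BRCA1-FFLuc, 2000/well. Exposure: 48 h, 37 °C, 5% CO2. Read: luminescence, 15 min post-substrate. Controls: genistein 10 microM (maximal activation), DMSO (neutral).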
# IL-2 act – qHTS of IL-2 Activators; 360,000 compounds, 0.065% hits; activation, % (series mostly up to about 46 µM); AID 652025, 2013; IL-2 activation reporter assay, cell-based qHTS; stimulated with anti-CD3/CD4/CD28 beads; in transgenic mouse T cells; in the data active means activation above about 50%; inconclusive means mostly about 30% to 49%; further: 0% is about no effect
#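 Unstimulated transgenic mouse T cells; 60-min compound exposure; bead-based TCR/CD4/CD28 stimulation; 18 h culture, 37 degrees C; dual fluorescence (EGFP, DsRed) plate cytometry.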
# Nrf2 activator – qHTS of Nrf2 Activators | AREc32 ARE-luciferase reporter (MCF7-derived line), luminescence, 24 h | Potency, µM (series often up to 46.1 µM), without a hit: top-dose activation, usual class: activators | 410,000 compounds, 0.31% hits | AID 624171, 2012; further: potency means the concentration at half of the fitted maximal effect; % of control where 0% means no effect; nearly all actives have a fitted effect of over 65% in size
#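 AREc32 cells carrying an ARE-driven firefly luciferase, 1000 cells/well in OPTI-MEM with 5% FBS, dosed after overnight attachment and incubated 24 hr at 37 deg C. Steady-Glo luminescence read after 30 min at RT.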
# The depositor's hits bear a star; ? = inconclusive; / = not tested or not shown; [ ] = dose if it differs, or a comment. Unless noted, the call rests on the fitted dose curve; in most records, active means well fitted curve in the direction sought with a large enough effect; inconclusive means small, poorly fitted or top-dose-only effect, or another doubt; inactive means no such curve, though single readings can be large; an effect the other way counts as inactive or inconclusive.
SMILES,ELG1 DNA repair,BRCA1 expr up,IL-2 act,Nrf2 activator
COc1ccc(-c2nc(CN3CCN(Cc4ccccc4)CC3)c(C)o2)cc1,?,-10%,0,-1%
CCc1nn2c(=O)cc(COC(=O)c3ccccc3NC(=O)c3ccc(C(C)(C)C)cc3)nc2s1,/,/,/,0%
Cc1ccc(NC(=O)c2ccc(OC(=O)COc3cccc(Cl)c3)cc2)cc1,?,3.5µM*,0,0%
COc1ccc(CCNC(=O)c2nc(-c3ccc(Cl)cc3)n3c2CCCCC3)c(OC)c1,/,/,/,4%
Cc1cc(C)nc(NC(=NCCc2c[nH]c3ccccc23)NC(=O)Nc2ccc(Cl)c(Cl)c2)n1,?,-53%,4,-1%
Cc1ccc(C(=O)O)cc1NC(=S)NC(=O)c1ccc(-c2ccc(Cl)cc2)o1,-7%,19%,-2,0%
CCn1cc(C=C2C(=O)c3ccccc3C2=O)c2ccccc21,?,-20%,108*,?
O=C(NCc1nc2ccccc2[nH]1)C1=C[C@@H](c2ccccc2)C[C@@H](OCc2ccc(CO)cc2)O1,-21%,-23%,-1,-1%
Cc1ccc(OCC(=O)N2N=C(c3ccc(Cl)cc3)CC2c2ccco2)c([N+](=O)[O-])n1 (configuration not stated),21µM*,-34%,0,5%
Oc1c(C(c2ccccc2F)N2CCN(c3ccccc3F)CC2)sc2nc(-c3ccco3)nn12 (configuration not stated),/,/,/,1%
O=C(Nc1ccc(N2CCN(C(=O)c3ccccc3)CC2)cc1)c1cc2ccccc2o1,9.2µM*,-66%,0,0%
CCCN1CCc2c(sc(NC(=O)c3ccc(S(=O)(=O)N(C)c4ccccc4)cc3)c2C(=O)NC)C1,23µM*,-49%,-2,2%
COc1ccccc1-n1c(SCC(=O)Nc2cc(C)on2)nc2c([nH]c3ccccc32)c1=O,-28%,-60%,0,6%
Oc1ccc(N=Cc2ccc(OCc3ccccc3)cc2)cc1,?,-55%,-1,14µM*
CC(C)CCn1c(Oc2ccccc2F)nc2c1c(=O)n(C)c(=O)n2C,/,/,/,7%
O=C(c1cc(-c2cccc3ccccc23)nc2ccccc12)N1CCN(CCO)CC1,4.6µM*,-8%,0,-1%
CCc1ccccc1NC(=O)c1cn(C)c(=O)c2ccccc12,/,/,/,0%
Cc1ccc(S(=O)(=O)c2c(Nc3ccc(C)c(C)c3)sc(C(=O)c3ccc4c(c3)OCO4)c2N)cc1,/,/,/,0%
Clc1ccccc1/C=N/NC1=Nc2cccc3cccc1c23,?,-24%,244*,17%
Oc1c(C(c2ccccc2)N2CCOCC2)sc2nc(-c3ccco3)nn12 (configuration not stated),/,/,/,-1%
CC1CCn2c(nc3cc(C(=O)NCc4ccccc4)ccc32)C1 (configuration not stated),/,/,/,3%
c1ccc(NC2=Nc3ccccc3CS2)cc1,?,3.5µM*,-1,7%
COC(=O)Cc1ccc(NC(=O)c2ccc(Br)o2)cc1,?,13µM*,-1,2%
COc1cccc(-c2nc(NC3CCCC3)c3ccccc3n2)c1O,23µM*,-67%,-3,-2%
O=C(Cn1sc2ccccc2c1=O)NC12CC3CC(CC(C3)C1)C2,?,2%,-8,13µM*
SMILES,ELG1 DNA repair,BRCA1 expr up,IL-2 act,Nrf2 activator
O=C(CSCn1nnc2c(=O)[nH]c(Cc3ccc(F)cc3)nc21)Nc1cccc(C(F)(F)F)c1,/,/,/,1%
O=C(COC(=O)c1cc(S(=O)(=O)N2CCCCC2)ccc1N1CCOCC1)c1ccc(F)cc1,10µM*,-25%,-1,0%
Cc1nn2c(=O)cc(COc3ccc(/C=C(\C#N)C(=O)Nc4ccc(F)cc4)cc3)nc2s1,/,-2%,/,-1%
CN(C)c1ccc(/C=C2\C=Cc3ccccc32)cc1,/,3.5µM*,/,/
COc1ccc(NC(=S)NC(=O)C2CCCCC2)cc1,?,7.9µM*,-4,-1%
CCOC(=O)c1ccc(NC(=O)CCc2c(C)nc3nc[nH]n3c2=O)cc1,/,-10%,/,-1%
COc1ccc(-c2sc3ccc(N4CCOCC4)cc3c2C#CCO)cc1,5.2µM*,-5%,-4,-3%
O=C(Nc1ccc(N2CCN(C(=O)c3ccco3)CC2)cc1)c1ccccc1,?,19%,-1,1%

# Screens as filed in PubChem BioAssay.
